PINK1 expr mod = A Quantitative High throughput Screen to Identify Chemical Modulators of PINK1 Expression. PINK1 immunofluorescence, high-content cytometry, 24 h. Potency, µM (titrated, usually from 76.6 µM), usual class: activators. actives 0.2% (n = 410,000); active means well fitted activation curve with a large enough effect; inconclusive means small, poorly fitted or top-dose-only effect; cell line not stated here; further: nearly all actives have a fitted effect of over 65% in size
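Stable cell line, 250 cells/well, 12 h attachment; compounds pinned at 5 concentrations, 24 h; CCCP control. Fixed with nuclear dye, primary antibodies 12 h at 10 degrees C, secondary plus cell stain; laser-scanning cytometer read.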
KB-3-1 tox = qHTS assay for MDR1-selective chemotherapeutics: Primary screen using the parental adenocarcinoma cell KB-3-1; KB-3-1 viability, CellTiter-Glo ATP luminescence, 72 h; Potency, µM (top dose mostly 46.1 µM), hits mostly cytotoxic; actives 1.4% (n = 400,000); AID 1347075, 2019; further: nearly all actives have a fitted effect of over 60% in size
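Luminescent ATP read-out (CellTiter-Glo) measures survival of drug-naive KB-3-1 cells after 72 h compound exposure at 37 °C. Titration series was screened from lowest to highest concentration, with DMSO vehicle plates as background controls.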
ALOX12 inh = Primary qHTS assay for inhibitors of human arachidonate 12S-lipoxygenase (ALOX12): Round 2; Polyunsaturated fatty acid lipoxygenase ALOX12 (Homo sapiens), P18054; purified 12hLO, xylenol orange hydroperoxide absorbance; Potency, µM (doses to about 108 µM), hits mostly inhibitors; actives 1.1% (n = 580,000)
Target sequence (P18054 whole entry, looked up): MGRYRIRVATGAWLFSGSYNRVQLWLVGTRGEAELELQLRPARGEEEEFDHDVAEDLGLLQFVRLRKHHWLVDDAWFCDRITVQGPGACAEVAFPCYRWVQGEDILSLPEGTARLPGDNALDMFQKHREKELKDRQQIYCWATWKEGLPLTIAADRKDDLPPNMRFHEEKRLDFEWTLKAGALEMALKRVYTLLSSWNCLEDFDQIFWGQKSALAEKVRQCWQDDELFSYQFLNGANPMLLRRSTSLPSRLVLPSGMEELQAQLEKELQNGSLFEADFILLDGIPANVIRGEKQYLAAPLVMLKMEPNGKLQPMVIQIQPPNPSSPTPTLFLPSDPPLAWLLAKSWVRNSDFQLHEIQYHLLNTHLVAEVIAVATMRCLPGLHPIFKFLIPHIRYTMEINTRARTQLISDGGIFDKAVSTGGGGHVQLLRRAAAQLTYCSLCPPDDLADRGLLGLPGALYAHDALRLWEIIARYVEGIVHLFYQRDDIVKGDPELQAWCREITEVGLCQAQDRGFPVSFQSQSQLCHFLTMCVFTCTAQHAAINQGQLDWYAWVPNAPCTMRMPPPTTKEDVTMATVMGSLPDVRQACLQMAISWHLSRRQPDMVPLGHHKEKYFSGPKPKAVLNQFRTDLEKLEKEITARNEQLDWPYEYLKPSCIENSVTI
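Purified human 12hLO at 150 nM in 25 mM Hepes, 0.01% Triton X-100, pH 7.0, preincubated 15 min at room temperature with compound. Reaction started with 40 uM arachidonic acid, 30 min at room temperature. Hydroperoxide measured by Fe-xylenol orange, 573/405 nm absorbance ratio.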
SW480 rereplic = A quantitative high throughput screen for small molecules that induce DNA re-replication in SW480 colon adenocarcinoma cells; SW480 DNA re-replication, Hoechst DNA content imaging, 48 h; Potency, µM (top dose mostly 46.1 µM), actives largely listed as activators; actives 1.8% (n = 340,000); further: nearly all actives have a fitted effect of over 55% in size
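Per well, 250 cells were exposed to pinned compound for 48 hr. Nuclear DNA was visualised with Hoechst (40 min, 37 C) and total object intensity recorded by fluorescence scanning.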
MCF10A rerep = A quantitative high throughput screen for small molecules that induce DNA re-replication in MCF 10a normal breast cells | MCF 10A DNA re-replication, Hoechst nuclear intensity, 48 h | Potency, µM (series often up to 46.1 µM), most hits filed as activators | actives 2.9% (n = 350,000) | AID 624296, 2012; further: nearly all actives have a fitted effect of over 50% in size
KB-V1 MDR tox = qHTS assay for MDR1-selective chemotherapeutics: Primary screen using the drug-selected MDR subline cells KB-V1; KB-V1 MDR cells viability, CellTiter-Glo, 72 h; Potency, µM (series often up to 46.1 µM), actives largely listed as cytotoxic; actives 3.4% (n = 400,000); AID 1347076, 2019; further: nearly all actives have a fitted effect of over 60% in size
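Cytotoxicity via CellTiter-Glo luminescence after 72 h compound exposure at 37 degrees C. Cells: drug-selected KB-V1 line, DMEM phenol-red free plus 10% FBS. Compounds tested at multiple concentrations; normalized data fitted to concentration-effect curves.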
Hits are given with their value; - = inactive; ? = inconclusive; . = no result shown; ! = not confirmed by another sample; [ ] = another dose, or the depositor's remark. Only some compounds are listed: those with a hit (about 5.8% of all), similar ones and a draw of the others. Unless noted, the call rests on the fitted dose curve; in most records, active means well fitted curve in the direction sought with a large enough effect; inconclusive means small, poorly fitted or top-dose-only effect, or another doubt; inactive means no such curve, though single readings can be large; an effect the other way counts as inactive or inconclusive.

SMILES	PINK1 expr mod	KB-3-1 tox	ALOX12 inh	SW480 rereplic	MCF10A rerep	KB-V1 MDR tox
CCC(=O)Nc1ccc(O)c(-c2nc3cc(CC)ccc3o2)c1	.	.	-	.	.	.
O=C(NCc1cccc(Cl)c1)c1cc(COc2ccc3ncccc3c2)on1	-	12µM	-	-	-	3.3µM
CCC1CCCCN1C(=O)COc1cccc2c1CCN(C)C2=O (configuration not stated)	-	-	-	-	-	20.6µM
Cc1cc(N2CCOCC2)nc2ccc(NC(=S)NC(C)C)cc12	-	-	?	-	23.1µM	-
Fc1cccc2sc(Nc3nnc(-c4ccco4)o3)nc12	-	?	-	?	7.31µM	9.2µM
CCOC(=O)N1CCC(NC(=O)C2CCCN(Cc3nc(-c4cccc(C)c4)oc3C)C2)CC1 (configuration not stated)	-	-	-	-	?	?
COc1cc(OC)cc(C(=O)NCc2ccc3[nH]c(C)cc3c2)c1	-	-	-	-	0.65µM	-
COc1c(-c2ccc(O)cc2)oc2cc(O)cc(O)c2c1=O	-	-	-	-	-	-
S=c1[nH]nc(COc2ccccc2)n1/N=C/c1cccc(Br)c1	-	-	32µM	-	?	-
CC12CCC(=O)C=C1C(O)CC1C2CCC2(C)C1CCC2(O)C(=O)CO (configuration not stated)	-	-	-	-	-	-
Cc1ccc(N(C)C(=O)c2cc(-c3ccco3)nc3ccccc23)cc1	.	.	35µM	.	.	.
Cc1ccc(C(=O)N(CC(=O)NC2CCCC2)c2ccccc2C)s1	-	-	-	-	-	-
O=C(N/N=C/c1cc(Br)cc(Br)c1O)c1cccc(N2CCCC2=O)c1	-	?	-	8.2µM	?	-
CCOC(=O)N1CCN(S(=O)(=O)c2ccc3c(c2)SC(C)C(=O)N3)CC1 (configuration not stated)	-	?	-	-	-	4.61µM
CNC(=O)c1sc(N2N=C3/C(=C\c4ccccc4)CCCC3C2c2ccccc2)nc1C (configuration not stated)	-	.	-	8.2µM	?	.
CCN1CCN(C(=O)c2ccc3c(=O)n(CCc4ccccc4)c(=O)[nH]c3c2)CC1	-	-	.	29µM	?	-
CCOc1ccc(-c2nnn(CC#N)n2)cc1OC	-	?	-	?	10.3µM	-
COc1cccc(C2C=C(c3ccc(Br)s3)Nc3ncnn32)c1OC (configuration not stated)	-	?	.	-	-	5.17µM
Cc1[nH]c2ccccc2c1NC(=O)CN1CCN(c2cccc(C(F)(F)F)c2)CC1	-	-	-	?	?	-
O=C(O)c1ccc(N2N=C(c3ccccc3)CC2c2ccccc2)cc1 (configuration not stated)	-	-	?	?	2.31µM	-
O=C(N/N=C/c1ccc(Cl)cc1Cl)c1cccc(N2CCCC2=O)c1	-	-	-	-	-	-
COc1cc(CNC(C)Cn2nc(C)cc2C)ccc1OCCN1CCCC1 (configuration not stated)	.	.	-	.	.	.
CCOC(=O)c1c(C)n(C)c2ccc(OCC(O)Cn3c(C)nc4ccccc43)cc12 (configuration not stated)	-	-	-	-	?	13µM
CCOC1=C2CN(S(=O)(=O)c3ccc(C)cc3)[C@H](c3ccccc3)C[C@@H]2N(S(=O)(=O)c2ccc(C)cc2)[C@H](c2ccccc2)C1	-	-	-	.	.	-
C=CCn1c(O)c(N=NC(=O)CNC(=O)c2ccco2)c2ccccc21	-	?	-	16µM	18µM	?
SMILES	PINK1 expr mod	KB-3-1 tox	ALOX12 inh	SW480 rereplic	MCF10A rerep	KB-V1 MDR tox
CCOc1ccccc1N1CC(O)=C(c2nc3ccccc3s2)C1=N	.	9.2µM	-	-	-	?
Nc1nnc(CC(=O)N/N=C/c2cc([N+](=O)[O-])cc(Br)c2O)s1	-	-	15.8µM	-	-	-
Cn1nc(C(=O)N2CCN(CC(=O)N3CCCC3)CC2)c2ccccc2c1=O	.	.	-	.	.	.
CCn1c(SCC(=O)Nc2cc(C)c(Cl)cc2OC)nnc1-c1cccc(OC)c1	.	.	-	.	.	.
CCOC(=O)C(NC(=O)CC(C)C)(Nc1sc(C)c(CC)c1C#N)C(F)(F)F (configuration not stated)	-	-	-	-	-	?
ClCCn1c(CCl)nc2ccc(Cl)cc21	-	-	10µM	.	.	-
CC(NC(=O)c1ccc(F)cc1)C1CC2CCC1C2 (configuration not stated)	-	-	-	-	-	-
O=C(NCCNc1ccc([N+](=O)[O-])cc1C(F)(F)F)c1cccc(F)c1	-	?	-	?	-	18µM
CN1CCCCCCN(C(=O)c2cccn2C)[C@H]2CCC[C@H]2C1=O	.	.	-	.	.	.
COc1ccc(NS(=O)(=O)c2ccc(NS(=O)(=O)c3ccc(SC)cc3)cc2)c(OC)c1	-	-	-	-	?	?
COc1ccc(-c2nnc(-c3cc4ccccc4oc3=O)o2)cc1	-	-	-	-	-	-
O=C1C=C(N(CCO)Cc2ccccc2)c2ccccc2C1=O	-	?	.	15µM	6.5µM	18µM
O=C(c1cccc(-n2cnnc2)c1)N(Cc1ccc2[nH]ccc2c1)C1CC1	.	.	-	.	.	.
COc1ccc(CN2CCOCC2)cc1OC	-	-	-	-	-	-
COC(=O)c1c(NC(=O)Cc2ccccc2)sc2c1C(C(=O)OC)CC2 (configuration not stated)	-	-	-	-	-	-
Cc1nnsc1C(=O)Nc1ccc(Cl)cc1	-	-	-	-	-	?
CCCn1c(C(=O)OC)cc2c1ccn2-c1ccc(F)cc1	-	-	?	-	23.1µM	-
Cc1cccc(N(C)S(=O)(=O)c2ccc(-c3cnc(C4CC4)o3)cc2)c1	-	?	-	0.146µM	23.1µM	?
C=CC(=O)Nc1cccc(Oc2ccnc(Nc3ccc(N4CCN(C)CC4)cc3)n2)c1	-	?	?	?	18.4µM	-
CC(=O)c1ccc2c(c1)C1C=CCC1C(c1cc3c(cc1Br)OCO3)N2 (configuration not stated)	-	5.8µM	?	12µM	4.1µM	6.5µM
COc1cc(C2c3cc4c(cc3OC(N3CCCCC3)C2C)OCO4)cc(OC)c1O (configuration not stated)	-	?	-	?	?	?
CNC(=O)CNC(=O)c1cc(-c2ccc(C)cc2)nc2ccccc12	.	.	-	.	.	.
Cc1onc(-c2ccccc2)c1C(=O)NC(=S)Nc1sc2c(c1C#N)CCCC2	-	-	?	-	?	-
CCC(c1nnnn1-c1ccc2c(c1)OCCO2)N1CCN(c2ccc(F)cc2)CC1 (configuration not stated)	-	?	.	.	.	10µM
COC(=O)c1ccc(CNC(=O)c2cccc(CS(C)=O)c2)cc1 (configuration not stated)	.	.	-	.	.	.
